Calls of active or inactive are those of the source.
Columns and labels:
Albumin (Bos taurus) = Albumin (Bos taurus) (UniProt P02769); assay: compounds binding labelled BSA control protein – biochemical, small-molecule microarray, Alexa647 label, 635/667 nm fluorescence, artefact control for SMM control protein annotation, profiling panel (AID 1118); conditions: BSA-A647 binding, fluorescence 635 nm, higher = more signal;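 note: score merges 667 nm emission intensity and signal-to-noise per printed compound spot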
[1] = probe aXIP binding to arrayed compounds – biochemical, NeuroSMM set, 635/667 nm fluorescence, primary screen (AID 1119); conditions: small-molecule microarray, higher = more signal, called active from +8 up or from −8 down;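 note: probe is the protein aXip251-270 applied at 1 µg/mL to compound-printed slides; binding of probe to printed compounds measured as 667 nm fluorescence plus signal to noise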
[2] = probe aNOTCH3 binding on compound microarray – biochemical, small-molecule microarray, 635/667 nm fluorescence, primary screen (AID 1120); conditions: higher = more signal;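 note: probe is a biotin-tagged antibody raised against NOTCH3 rather than NOTCH3 protein; score merges spot fluorescence near 667 nm with spot signal to noise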
[3] = probe aNOTCH2 binding on compound microarray – biochemical, small-molecule microarray, 635/667 nm fluorescence, primary screen (AID 1121); conditions: higher = more signal;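 note: score merges feature fluorescence read at 667 nm with its signal to noise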
[4] = molecular target: Carbonic anhydrase 2 (Homo sapiens) (UniProt P00918); assay: compounds binding carbonic anhydrase 2 – biochemical, small-molecule microarray, Alexa647-labelled CAII, profiling panel (AID 1122); conditions: CAII-A647 binding fluorescence, higher = more signal
[5] = COS7 lysate on small-molecule microarray, probe aHis, 635 nm (AID 1123); conditions: COS7 cell lysate, fluorescence, higher = more signal;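 note: z-score combines 667nm fluorescence intensity with signal-to-noise per printed compound spot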
[6] = probe aLAP1 signal on lysate-treated microarray – cell lysate, small-molecule microarray, COS7 lysate, primary screen (AID 1124); conditions: probe aLAP1, fluorescence, higher = more signal;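 note: lysate comes from COS7 cells expressing LAP1 and is applied at 0.3 µg/mL; score merges spot fluorescence near 667 nm with signal-to-noise over triplicate slides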
Sam68 (KHDRBS1) = assay: compounds binding KHDRBS1 protein – biochemical, small-molecule microarray, 635 nm fluorescence, primary screen (AID 1125); conditions: higher = more signal;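 note: score merges 667 nm channel intensity with signal to noise over triplicate slides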
[7] = system: Chordin-like protein 2 (CHRDL2); assay: compounds binding chordin-like 2 – biochemical, small-molecule microarray, 635 nm fluorescence, primary screen (AID 1126); conditions: fluorescence 635 nm, higher = more signal;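 note: printed compound slides probed with Chrdl2 protein at 4 µg/mL for 1 h at 4 C; score merges 667 nm emission intensity with signal to noise over three replicate slides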
[8] = molecular target: Concanavalin-A (Canavalia ensiformis) (UniProt P02866); assay: compounds binding concanavalin A lectin – biochemical, small-molecule microarray, Alexa647 label, 635 nm, artefact control for SMM control protein annotation, primary screen (AID 1127); conditions: ConA-A647 binding fluorescence, higher = more signal;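 note: z combines 667 nm emission intensity with signal-to-noise across three replicate slides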
Sequence of Concanavalin-A (Canavalia ensiformis) (P02866 whole entry, looked up): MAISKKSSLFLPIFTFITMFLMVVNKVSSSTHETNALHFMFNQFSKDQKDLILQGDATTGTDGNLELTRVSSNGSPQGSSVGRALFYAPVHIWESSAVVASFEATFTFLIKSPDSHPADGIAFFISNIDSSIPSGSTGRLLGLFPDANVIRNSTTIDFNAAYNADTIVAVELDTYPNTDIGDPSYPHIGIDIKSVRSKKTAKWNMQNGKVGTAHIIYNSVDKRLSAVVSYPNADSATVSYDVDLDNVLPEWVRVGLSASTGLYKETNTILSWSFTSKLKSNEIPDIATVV

Sequence of Albumin (Bos taurus) (P02769 whole entry, looked up): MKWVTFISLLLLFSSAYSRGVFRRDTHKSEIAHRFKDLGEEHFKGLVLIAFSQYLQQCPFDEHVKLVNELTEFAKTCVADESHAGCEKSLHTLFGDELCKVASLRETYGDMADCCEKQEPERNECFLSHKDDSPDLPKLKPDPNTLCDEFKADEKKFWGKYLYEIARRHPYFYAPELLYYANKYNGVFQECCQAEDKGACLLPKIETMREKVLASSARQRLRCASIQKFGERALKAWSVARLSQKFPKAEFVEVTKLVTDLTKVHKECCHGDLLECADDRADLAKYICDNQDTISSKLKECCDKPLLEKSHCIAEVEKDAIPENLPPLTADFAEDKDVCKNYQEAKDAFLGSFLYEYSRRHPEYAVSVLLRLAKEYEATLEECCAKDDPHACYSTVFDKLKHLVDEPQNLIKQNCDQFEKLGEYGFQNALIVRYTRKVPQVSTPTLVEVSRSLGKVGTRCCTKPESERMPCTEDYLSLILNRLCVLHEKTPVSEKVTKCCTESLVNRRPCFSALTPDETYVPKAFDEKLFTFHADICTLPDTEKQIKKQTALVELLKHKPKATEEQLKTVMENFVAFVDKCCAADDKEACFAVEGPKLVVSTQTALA

SMILES | composite z-score (Albumin (Bos taurus)) | composite Z-score [1] | composite z-score [2] | composite z-score [3] | composite z-score [4] | composite z-score [5] | composite z-score [6] | composite z-score (Sam68 (KHDRBS1)) | composite z-score [7] | composite z-score [8]
CCCNC(=O)[C@@H]1c2ccccc2C(=O)N(Cc2cc(F)cc(C(F)(F)F)c2)[C@H]1c1ccc(CO)cc1 | -0.0179 | 0.457 (inactive) | 0.193 | 0.171 | 0.584 | 2.2 | -0.273 | 1.3 | 0.341 | 1.14
COC(=O)[C@@]1(Cc2ccc(OC)cc2)[C@H]2c3cc(C(=O)N(C)C)n(CCc4ccc(OC)c(Br)c4)c3C[C@H]2CN1C(=O)c1ccccc1 | 1.11 | -0.665 (inactive) | 0.831 | 0.395 | 0.718 | 2.9 | 0.482 | 1.29 | -1.11 | 1.2
COc1cccc([C@@H]2[C@@H](C)CC[C@H]3C(=O)N(C)[C@@H](C(C)C)C(=O)N23)c1 | -0.199 | 0.4 (inactive) | -0.0111 | -0.181 | -0.155 | 0.0706 | -0.343 | 0.346 | 0.466 | 0.416
C=CC[C@]1(C(=O)O)N=C(c2ccc(OCCCO)cc2)O[C@H]1c1ccccc1N=[N+]=[N-] | 0.548 | 0.0407 (inactive) | 0.0807 | -0.159 | 0.668 | 1.45 | 1.24 | 0.0203 | -0.37 | 0.642
[N-]=[N+]=NCc1ccccc1[C@H]1OC(c2ccc(OCCCO)cc2)=N[C@@]1(Cc1ccccc1N=[N+]=[N-])C(=O)NCc1ccccc1 | 0.763 | 0.945 (inactive) | 0.286 | 0.0243 | 0.579 | 1.65 | 0.174 | 1.31 | -0.633 | 1.12
C[C@@H]1NC(=O)CC=C[C@@H](C)[C@@H]2C=C[C@H](O)[C@@H](COC(=O)[C@H](C)NC(=O)CC=C[C@@H](C)[C@@H]3C=C[C@H](O)[C@@H](COC1=O)O3)O2 | -0.942 | -0.0764 (inactive) | -0.0328 | -0.179 | -0.0551 | -0.384 | -0.0401 | -0.116 | 0.786 | -1.2
Cc1ccc(N2C(=O)c3ccccc3[C@@H](C(=O)NCc3ccccc3)[C@@H]2c2ccc(CO)cc2)nc1 | -1.29 | -0.816 (inactive) | -0.0328 | -0.0272 | 0.451 | 3.91 | -0.0641 | -0.931 | 0.465 | -1.28
O=C/C=C/c1ccccc1Cl | 0.95 | -0.02 (inactive) | -0.0259 | -0.0866 | 0.408 | 0.333 | 0.399 | -0.764 | -0.768 | 0.0241
Cc1ccc(S[C@]2(C(=O)O)CC(=O)N(Cc3ccccc3)[C@@H]2c2ccc(CO)cc2)cc1 | -0.0554 | 1.28 (inactive) | -0.0328 | -0.154 | 0.724 | 1.02 | 0.623 | 0.401 | -0.852 | -0.467
C=CCN1C(=O)[C@@]2(Cc3ccccc3)N=C(c3ccc(OCCCO)cc3)O[C@H]2c2ccccc21 | 0.174 | 1.06 (inactive) | 0.0635 | 0.2 | 0.622 | 2.83 | 0.66 | 1.29 | 1.23 | 1.15
COC(=O)[C@H]1[C@@H]2COc3ccccc3[C@H]2N[C@H]1C(=O)OC | 0.235 | 0.0807 (inactive) | -0.0351 | -0.135 | 0.414 | 0.476 | 0.315 | 0.429 | 0.122 | 0.548
COc1cc2c(cc1OC)CN(C(=O)[C@H]1[C@@H]3C(=O)O[C@@H](c4ccccc4)[C@@H](c4ccccc4)N3[C@@H](c3ccccc3OCCO)[C@]13C(=O)Nc1ccc(C#CC4(O)CCCCCC4)cc13)CC2 | 0.168 | 0.267 (inactive) | -0.0043 | -0.0211 | 0.314 | 2.12 | 0.982 | 1.3 | 0.454 | 1.13
CC(C)[Si]1(C(C)C)OCc2cc(C3CC3)nc(-c3ccccc3)c21 | -0.613 | -0.536 (inactive) | -0.295 | -0.12 | 0.112 | -0.57 | -0.683 | -0.124 | -0.161 | -0.26
CCOC(=O)C1=C[C@@H](c2ccccc2)N(S(=O)(=O)c2ccc(C)cc2)[C@H]1c1ccc(F)cc1 | 0.823 | -0.263 (inactive) | 0.0836 | 0.111 | 0.283 | 1.57 | 0.284 | 1.16 | -0.0043 | 1.12
C[C@@H]1NC(=O)[C@H](Cc2ccccc2)NC(=O)[C@@]23C(=O)N[C@@H](Cc4ccccc4)C2[C@H](C)[C@@]2(C)O[C@H]2C3/C=C/C/C=C\CNC1=O (stereo not given in full) | 0.0296 | 0.0437 (inactive) | -0.0996 | 0.364 | 0.82 | -0.741 | -0.634 | -0.276 | 0.399 | -0.265
O=C(O)[C@@H]1Cc2c([nH]c3ccccc23)[C@@H](c2ccccc2)N1 | 0.118 | 0.756 (inactive) | -0.082 | -0.0148 | -0.0448 | 0.319 | -0.0124 | -0.188 | 0.379 | 0.813
COCCOC(=O)N1C(=O)[C@@]2(c3cc(C#CC4(O)CCCCCC4)ccc31)[C@H](C(=O)N1CCCCCCC1)[C@H]1C(=O)O[C@H](c3ccccc3)[C@H](c3ccccc3)N1[C@@H]2c1ccc(O)cc1 | -0.653 | 0.108 (inactive) | 0.885 | 0.337 | 0.485 | 2.62 | -0.139 | 1.3 | 0.519 | 1.08
COCCOC(=O)N1C(=O)[C@@]2(c3cc(C#CCC(C(=O)OC)C(=O)OC)ccc31)[C@H](C(=O)N1CCN(c3ncccn3)CC1)[C@H]1C(=O)O[C@H](c3ccccc3)[C@H](c3ccccc3)N1[C@@H]2c1ccc(O)cc1 | 0.752 | 0.394 (inactive) | -0.0343 | -0.0956 | 0.55 | 1.48 | 0.695 | 1.3 | -0.358 | 1.01
C=CC[C@@]1(C(=O)N2CCOCC2)N=C(c2ccc(OCCCO)cc2)O[C@@H]1c1ccccc1 | 0.18 | 0.0379 (inactive) | -0.223 | -0.327 | 0.716 | 2.17 | -0.108 | -0.157 | -0.796 | -0.226
C=CCc1cccc([C@@H]2[C@@H](C)CC[C@H]3C(=O)N4[C@H](c5cccc(CC=C)c5)[C@@H](C)CC[C@H]4C(=O)N23)c1 | 0.593 | 0.576 (inactive) | 0.0827 | -0.0304 | 0.244 | 0.564 | 0.035 | 0.55 | 0.977 | 1.03
CN1C2C=C(c3ccc(CO)cc3)C(C3C(=O)N(C(N)=O)C(=O)C32)C1c1cccs1 (stereo not given) | -0.444 | 0.173 (inactive) | 0.0261 | -0.162 | 0.704 | 0.4 | -0.342 | 0.0726 | -0.934 | -0.0029
O=C1O[C@H](c2ccccc2)[C@H](c2ccccc2)N2[C@H]1[C@@H](C(=O)NC[C@H](O)c1ccccc1)[C@]1(C(=O)Nc3ccc(C#CC4(O)CCCCCC4)cc31)[C@H]2c1ccc(OCCO)cc1 | 0.579 | 0.248 (inactive) | 0.108 | -0.109 | 0.603 | 1.92 | -0.0049 | 1.31 | 0.088 | 1.16
CC/C=C/C(=O)N(C[C@@H]1CCCO1)[C@@H]1CC(C(=O)NCCO)=C[C@H](Oc2c(I)cc(CO)cc2OC)[C@H]1O | 0.74 | 0.465 (inactive) | 0.0208 | -0.103 | 0.721 | 1.42 | 0.739 | 0.787 | -0.355 | -0.629
COc1ccc([Si](C)(C)[C@@H]2[C@@H](CC(=O)N(CCO)Cc3ccccc3)O[C@]3(C(=O)N(Cc4cccc(N5CCC5=O)c4)c4ccccc43)[C@H]2C)cc1 | 0.047 | 0.0923 (inactive) | -0.0647 | -0.0916 | 0.401 | 2.49 | 1.95 | 1.05 | 0.9 | 0.902

Reference: PubChem BioAssay
